Screening data from PubChem.
Rab9 prom act – qHTS Assay for Rab9 Promoter Activators; Huh7 Rab9 promoter-luciferase reporter, luminescence, 24 h; 2.8% of 320,000 active; Potency, µM (highest dose often 9.22 µM), most hits filed as activators; further: nearly all actives have a fitted effect of over 60% in size
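Stable Rab9-luc Huh7, 1500 cells/well, 2 h settle; cmpd in DMSO, 24 h, 37 °C/5% CO2; luciferase reagent 10 min RT; luminescence.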
NPC1 prom act – qHTS Assay for NPC1 Promoter Activators; Huh7 NPC1 promoter luciferase reporter, 24 h; Potency, µM (top dose mostly 9.22 µM), most hits filed as activators; 2.4% of 320,000 active; AID 485313, 2010; further: nearly all actives have a fitted effect of over 60% in size
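Luciferase expression driven by the NPC1 promoter was measured in stably transfected Huh7 cells after a 24 h compound incubation, using a luciferase reagent and a luminescence read.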
SMN2 splice enh – qHTS Assay for Enhancers of SMN2 Splice Variant Expression. HEK293 SMN2-luciferase splicing reporter, luminescence, 30-36 h. Potency, µM (top dose mostly 46.1 µM), most hits filed as activators. 2.8% of 210,000 active; further: nearly all actives have a fitted effect of over 55% in size
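HEK293 cells carry an SMN2 […]–luciferase reporter in which exon 7 inclusion puts luciferase in frame. Cells were plated 10-12 h before compound addition, then incubated 30-36 h at 37C. ONE-Glo luminescence was read; sodium butyrate at 4.5 mM final served as control.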
ELG1 genotox – qHTS screen for small molecules that induce genotoxicity in human embryonic kidney (HEK293T) cells expressing luciferase-tagged ELG1 | HEK293T ELG1-luciferase reporter, luminescence, 16 h | Potency, µM (series often up to 46 µM), usual class: activators | 1.3% of 330,000 active; further: nearly all actives have a fitted effect of over 60% in size
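HEK293T cells expressing luciferase-tagged ELG1 were treated with compound or DMSO for 16 hr at 37°C. Luciferase activity was then read after 30 min with ONE-Glo at room temperature; rising signal flags genetic stress.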
FLuc modulator – qHTS profiling assay for firefly luciferase inhibitor/activator using purifed enzyme and Km concentrations of substrates (counterscreen for miR-21 project); 6.9% of 360,000 active; purified FLuc, Km substrates, luminescence inhibition; Potency, µM (top dose mostly 57.5 µM), actives largely listed as inhibitors; AID 588342, 2011; further: nearly all actives have a fitted effect of over 55% in size
Target sequence (P08659 whole entry, looked up): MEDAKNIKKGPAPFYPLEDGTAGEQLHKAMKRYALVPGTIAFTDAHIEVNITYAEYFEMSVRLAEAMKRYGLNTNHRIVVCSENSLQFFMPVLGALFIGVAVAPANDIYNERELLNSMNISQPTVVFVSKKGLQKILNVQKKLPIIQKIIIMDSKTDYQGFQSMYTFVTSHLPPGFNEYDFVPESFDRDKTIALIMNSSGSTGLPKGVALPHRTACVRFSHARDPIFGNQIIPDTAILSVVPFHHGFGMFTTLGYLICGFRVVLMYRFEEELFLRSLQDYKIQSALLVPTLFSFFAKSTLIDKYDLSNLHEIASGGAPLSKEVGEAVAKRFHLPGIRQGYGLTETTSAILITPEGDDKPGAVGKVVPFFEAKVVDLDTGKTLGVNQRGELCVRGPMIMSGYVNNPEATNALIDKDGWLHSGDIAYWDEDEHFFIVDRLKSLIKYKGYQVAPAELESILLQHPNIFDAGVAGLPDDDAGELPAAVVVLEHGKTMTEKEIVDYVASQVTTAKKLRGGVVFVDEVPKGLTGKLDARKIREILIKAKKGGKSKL
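Purified P. pyralis luciferase, 10 nM final, with Km-level 10 uM D-luciferin and 10 uM ATP in 50 mM Tris acetate pH 7.5, 10 mM Mg acetate, 0.01% Tween-20, 0.05% BSA; 6-point qHTS titration about 60 µM downward; luminescence read.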
Hits are given with their value; i = inactive; ? = inconclusive; nt = no result given; [ ] = remark or other dose. Only some compounds are listed: those with a hit (about 7.5% of all), similar ones and a draw of the others. The call rests on the fitted dose curve; in most records, active means well fitted curve in the direction sought with a large enough effect; inconclusive means small, poorly fitted or top-dose-only effect, or another doubt; inactive means no such curve, though single readings can be large; an effect the other way counts as inactive or inconclusive.

SMILES	Rab9 prom act	NPC1 prom act	SMN2 splice enh	ELG1 genotox	FLuc modulator
C/C(=N\NC(=O)CSc1nc2ccccc2o1)c1ccc(O)cc1	i	i	i	i	17µM
Cc1ccc(C(=O)Nc2nnc(C)s2)cc1	3.2µM	3.5µM	14µM	i	12µM
O=C(N/N=C/c1ccccc1)c1c(O)c2ccccc2[nH]c1=O	1.4µM	1.8µM	3.5µM	i	?
CC(C)Nc1nnc(SCC(=O)c2c(N)n(Cc3ccccc3)c(=O)n(C)c2=O)s1	i	i	i	i	i
COc1ccc(Nc2oc(-c3cccs3)nc2C#N)cc1	3.2µM	?	?	?	4.8µM
COc1cccc(/C=N/NC(=O)c2cccc(N3CCCC3=O)c2)c1	?	?	nt	4.11µM	9.53µM
Cc1nc2cc(NC(=O)c3ccc(Br)s3)ccc2s1	0.32µM	0.4µM	nt	?	0.48µM
CCC(=O)Nc1ccc(C(=O)Nc2ccc(Br)cc2F)cc1	i	i	nt	i	i
O=C(Nc1ccccc1Cl)Nc1ccccc1Cl	i	i	nt	i	?
Cc1ccc(-c2nc(NC(=O)CSc3ncn[nH]3)ns2)cc1	i	i	nt	i	16.9µM
COC(=O)c1oc2ccc(OC)cc2c1N	i	i	?	i	21µM
COc1ccc2c(c1)c(C(=O)N/N=C/c1ccc(Br)cc1)c(C)n2C	i	i	nt	i	?
O=C(Nc1ccc(-c2nc3ccccc3[nH]2)cc1)c1ccco1	2.2µM	0.71µM	6.3µM	1.8µM	4.3µM
COc1ccc(/C=N/Nc2nc(-c3ccc(Cl)cc3)cc(C(F)(F)F)n2)cc1OC	i	i	i	i	?
CC(=O)Nc1ccc(S(=O)(=O)Nc2ccc(S(=O)(=O)Nc3nc(C)cc(C)n3)cc2)cc1	i	i	nt	i	i
O=C(CCC(=O)c1cccs1)OCc1nc2ccccc2s1	i	i	i	i	?
O=C(O)c1c2c(nc3ccccc13)/C(=C/c1c(F)cccc1F)CCC2	i	i	nt	i	?
COc1ccc(C)cc1NC(=O)C(c1ccccc1)N1CCN(CC(=O)N2CCOCC2)CC1 (configuration not stated)	i	i	nt	i	i
COC(=O)C1=C(NC(=O)c2cccc(OC)c2)CCS1	i	i	i	i	i
C/C(=N\NC(=O)c1ccc(O)cc1O)c1cccnc1	?	i	nt	i	9.5µM
CC(C)Oc1cccc(C(=O)Nc2ccc(Br)cc2F)c1	1.3µM	3.5µM	5µM	?	0.95µM
Cc1c(C(=O)NC2CCOC2)oc2c(F)cccc12 (configuration not stated)	2.5µM	2.2µM	nt	i[9.26 µM]	11µM
NC(=O)Nc1nc2ccccc2[nH]1	nt	nt	i	nt	nt
Cc1cc(=O)oc2cc(NC(=S)NNC(=O)c3c(Cl)cnn3C)ccc12	0.89µM	0.45µM	nt	?	1.5µM
COc1ccccc1/C=C1\Cc2ccccc2C1=O	i	i	nt	?	11µM
SMILES	Rab9 prom act	NPC1 prom act	SMN2 splice enh	ELG1 genotox	FLuc modulator
CC(=O)N1N=C(c2ccc3ccccc3c2)OC1(C)C	i	i	i	i	?
Cc1cc(C)n(-c2nc3ccccc3nc2Nc2ccc(N(C)C)cc2)n1	nt	nt	i	nt	i
O=C(NCc1ccc(F)cc1)c1ccccc1OCc1ccccc1	i	i	i	i	i
COc1ccc(CCNc2nc(-c3ccc(O)cc3)cs2)cc1OC	i	i	nt	i	16.9µM
CC(Sc1nnc(Nc2ccccc2)s1)C(=O)Nc1nc(-c2ccccc2)cs1 (configuration not stated)	i	i	3.98µM	i	i
COc1ccc(NC(=O)c2ccc(C)cc2)c(OC)c1	?	?	18µM	?	5.4µM
O=C(NCc1ccccc1Cl)c1ccc(NC(=O)c2nsc3ccccc23)cc1	nt	nt	nt	nt	3.79µM
CCN(CC)S(=O)(=O)c1ccc(Cl)c(C(=O)NC2CCCC2)c1	i	i	i	i	i
O=C(Nc1ccc(CCC(=O)N2CCCC2)cc1)c1ncn[nH]1	i	i	i	i	?
CCC(CC)C(=O)c1c[nH]c(C(=O)NCCc2ccccn2)c1	i	i	i	i	i
CCCc1ccc(OC(=O)c2ccc(O)cc2Cl)cc1	1µM	2µM	?	?	2.39µM
CC(C)N(C(C)C)S(=O)(=O)c1ccc(N2CCc3ccccc3C2)nc1	4µM	?	nt	?	13µM
CC(=O)c1cccc(NC(=O)COc2ccccc2)c1	i	i	i	?	?
COc1ccccc1CCNC(=O)CNC(=O)c1ccc2ccccc2c1	i	i	nt	i	i
O=C(CCNS(=O)(=O)c1ccccc1C(F)(F)F)N1CCN(S(=O)(=O)c2cccc(Cl)c2)CC1	i	i	nt	i	i
Cc1nnc(N2CCCCC2)c2ccccc12	i	i	?	i	i
